Source: PubChem BioAssay (NCI)
This is part of a sample that, as a whole, favours compounds with a hit. Of some 83,000 tested, about 20% had one in any assay.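 How to read the values: 0–100, growth inhibition (40 = 60% inhibited); 0, no net growth; -100 to 0, cell death (-40 = 40% of starting cells died; -100 = all dead).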 A number with no mark means an inactive call. Activity calls are given as the source filed them. The calls were made as follows: active = growth percent below 10; inactive = the rest.

Experiments:
Assay in all cases: NCI-60 one-dose screen, 48 h (100 = growth as untreated, 0 = no growth, -100 = all killed)
Settings in all cases: 10 µM unless noted
[1] = test system: NCI-H23 lung
[2] = test system: NCI-H226 lung
[3] = test system: NCI-H322M lung
[4] = test system: HOP-62 NSCLC
[5] = test system: NCI-H460 lung
[6] = test system: HOP-92 NSCLC
[7] = test system: NCI-H522 lung
[8] = test system: A549/ATCC NSCLC
[9] = test system: 786-0 renal
[10] = test system: COLO 205 colon
[11] = test system: DU-145 prostate
[12] = test system: K-562 leukemia
[13] = test system: MALME-3M melanoma
[14] = test system: MDA-MB-231 breast
[15] = test system: RXF 393 renal
[16] = test system: SF-268 CNS
[17] = test system: SF-295 CNS
[18] = test system: SF-539 CNS
[19] = test system: UACC-257 melanoma
[20] = test system: M14 melanoma

| Compound | growth [1] [%] | growth [2] [%] | growth [3] [%] | growth [4] [%] | growth [5] | growth [6] | growth [7] | growth [8] | growth [9] | growth [10] | growth [11] | growth [12] | growth [13] | growth [14] | growth [15] | growth [16] | growth [17] | growth [18] | growth [19] | growth [20] |
| --- | --- | --- | --- | --- | --- | --- | --- | --- | --- | --- | --- | --- | --- | --- | --- | --- | --- | --- | --- | --- |
| O=C1C(Cl)=C(Nc2ccccc2)C(=O)C(Cl)=C1Nc1ccccc1 | 106 | 103 | 120 | 113 | 112% | 101% | 112% | 109% | 109% | 109% | 121% | 103% | 119% | 121% | 116% | 105% | 114% | 106% | 107% | 113% |
| CN1CCN(Cn2nc(-c3cc(F)c(Cl)cc3Cl)n(/N=C/c3ccc(N(C)C)cc3)c2=S)CC1 | 98 | 101 | 83.1 | 56 | 115% | 84.5% | 69% | 106% | 93.3% | 103% | 87.3% | 22.4% | 63.4% | 102% | 82.7% | 102% | 48.4% | 78.1% | 93.8% | 37.3% |
| Cn1c(I)c(C#C[Si](C)(C)C)c(=O)[nH]c1=O | 17.9 | 78.9 | 115 | 76.4 | 104% | -82.8% (active) | -58.7% (active) | 86.3% | -10.8% (active) | -59% (active) | 64.3% | -71.3% (active) | -65.9% (active) | 9.45% (active) | -86.3% (active) | -8.38% (active) | 96.2% | 96.7% | -36.5% (active) | -50.1% (active) |
| CCCN1C(=O)CSC1=Nc1ccc2cc3ccc(N=C4SCC(=O)N4CCC)cc3nc2c1 | 35.8 | 32.2 | 86.4 | 47.6 | 36.8% | 57.1% | 31.4% | 41.4% | 8.44% (active) | 36.8% | 83.7% | 21.4% | 33.5% | 18.5% | -27.9% (active) | 62.9% | 23% | 46% | 43.9% | 50.7% |
| O=C(/C=C/c1ccco1)c1cccc(Nc2nc(Nc3ccccc3)nc(Nc3ccccc3)n2)c1 | 57.6 | 99.5 | 34.6 | 86.5 | 8.52% (active) | 49.1% | 78.6% | 20.1% | 44% | 62.3% | 95% | 64.4% | 110% | 67.9% | 34.5% | 92.9% | 61.5% | 94.4% | 101% | 92.1% |
| COc1ccc2c(c1)OC(N)=C(C#N)C2c1ccc(F)c(F)c1 (stereo not given) | 48.2 | 69.2 | 51.4 | 44.9 | 14.4% | 76.3% | -12.6% (active) | 37.1% | 41.4% | 10.3% | 30.4% | 9.04% (active) | 78.4% | 44.5% | -9.6% (active) | 56.7% | 23.1% | 14.6% | 73% | 18.8% |
| c1ccc(-c2nc3sc(C(c4ccccc4)c4ccccc4)nn3c2-c2ccccc2)cc1 | 92.2 | 99.6 | 93.6 | 89.9 | 95.6% | 77.9% | 95.3% | 85.3% | 94.9% | 86.8% | 99.9% | 106% | 86.4% | 97.8% | 109% | 92.6% | 98.6% | 98% | 92.2% | 92% |
| O=C(Nc1cccc(-n2ccc3c(NC(=O)c4ccccc4)nccc32)c1)c1cccc(C(F)(F)F)c1 | 20.8 | 35.6 | 34.2 | 36.4 | 3.05% (active) | 40.3% | -45.2% (active) | 7.84% (active) | -14.6% (active) | -44.5% (active) | -10.9% (active) | 12.1% | 48.3% | 3.85% (active) | -49.4% (active) | 14.8% | -8.39% (active) | 4.4% (active) | 42.4% | 7.48% (active) |
